# Test results published in PubChem BioAssay (NCATS).
# Inconclusive results are not listed. A call without a number means that no potency is given here. Calls of active or inactive are those of the source. The call rests on the fitted dose curve; in most records, active means well fitted curve in the direction sought with a large enough effect; inconclusive means small, poorly fitted or top-dose-only effect, or another doubt; inactive means no such curve, though single readings can be large; an effect the other way counts as inactive or inconclusive.
# Assay: qHTS for Inhibitors of Plasmodium falciparum (GB4) proliferation (AID 504315); further: nearly all actives have a fitted effect of over 50% in size
# Details: P. falciparum GB4 in erythrocytes, SYBR Green DNA, 72 h; series mostly up to 6.7 µM
# In short: (§1)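 Erythrocytes infected with P. falciparum line (0.3% parasitemia, 2.5% hematocrit final) incubated with compounds 72 h at 37 °C, 5% CO2; SYBR Green lysis buffer added, fluorescence read next day. Normalized to 0.29 uM artemisinin and DMSO.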
row,Compound,Potency
1,CC1=CC[C@@H](COc2ccccc2)O[C@@]2(C1)C(=O)N(CC1CC1)c1ccccc12,inactive
2,C=C(C)C[C@@]1(c2ccccc2)Oc2ccccc2C2=NCCN=C21,inactive
3,CC12C=C(C=Cc3ccccc3)C(C)(C1)C(c1ccccc1)CC2=O (stereo not given),inactive
4,CC1(OC(=O)c2ccc(Cl)nc2)C(=O)C=C2C=C(c3ccsc3)OC=C2C1=O (stereo not given),inactive
5,CCc1cc2c(nc1CC)CCN(CCC(C)=NOCC[C@@H]1C=C[C@H](OC(C)=O)[C@@H](COC(C)=O)O1)C2,inactive
6,CC(C)=CCCC(C)=CCON=C1C[C@@H](O)[C@@H](O)[C@@H]2[C@H]3C(=O)N(Cc4ccccc4)C(=O)[C@@H]3CC[C@@H]12,inactive
7,Oc1ccc2c(c1-c1c(O)c(Br)cc3c1CCCC3)CCCC2,inactive
8,COc1ccc(O[C@H]2C=C[C@@H](c3ccccc3)O[C@H]2COC(=O)CCC(C)=NO[C@H](C)c2cn([C@@H]3COC[C@@H]3O)nn2)cc1,inactive
9,C#CCCOC(=O)N1C2=NC3=C(C(=O)N(Cc4ccc5c(c4)OCO5)C3=O)C3N(C)c4ccccc4[C@]23C[C@H]1CO (stereo not given in full),inactive
10,CC(C)=CCCC(C)=CC=CC1=CC2(C)CC1(C)C(C=C(C)CCC=C(C)C)CC2=O (stereo not given),inactive
11,C=CCC(Nc1ccc(OC)cc1)(C(=O)OCC)c1ccccc1 (stereo not given),inactive
12,COC(=O)C1=C(C)N(CC2CC2)C(=O)NC1CCc1ccccc1 (stereo not given),inactive
13,C[C@H]1Cc2c(COc3ccccc3)nc3c(c2CO1)CN(C(=O)NCc1ccco1)CC3,inactive
14,CCc1cc2c(nc1CC)CCN(CCC(C)=NO[C@@H]1O[C@H](COC(C)=O)[C@@H](OC(C)=O)[C@H](OC(C)=O)[C@@H]1OC(C)=O)C2,inactive
15,COC1=C[C@@H](C(=O)N[C@H]2CCCC[C@H]2NC(C)=O)[C@]2(C)Cc3ccccc3[C@H]2CC1=O,inactive
16,C[C@H](NC(=O)N1CCc2nc(-c3ccccc3)c3c(c2C1)CO[C@@H](C)C3)c1ccccc1,inactive
17,COc1cc(CCN2C(=O)NC(c3cccc(C(F)(F)F)c3)C(C(C)=O)=C2C)cc(OC)c1OC (stereo not given),inactive
18,COC(=O)C1=C(C(=O)OC)[C@@H]2N(C)c3ccccc3[C@@]23CCC(=O)N(Cc2ccc4c(c2)OCO4)C3=N1,inactive
19,CC(CCN1CCc2nc(-c3ccccc3)c(-c3ccccc3)cc2C1)=NOC[C@@H](O)COCc1ccco1,inactive
20,COC(=O)C1=C(C(=O)OC)[C@@H]2N(C)c3ccc(OC)cc3[C@@]23C[C@@H](C(=O)OC)N(C(=O)N2CCNC2=O)C3=N1,inactive
21,COc1ccc2c3c(c(=O)oc2c1)[C@H]1O[C@](c2ccsc2)(Cc2cc(C#N)ccc21)O3,inactive
22,C[C@@H]1C=CCC(=O)N2[C@H](CC(=O)N[C@@H]1c1ccccc1)C[C@@H](C)[C@@H]2c1ccccc1,inactive

# Assay: qHTS for Inhibitors of Plasmodium falciparum (7G8) proliferation (AID 504316); further: nearly all actives have a fitted effect of over 65% in size; further: potency means the concentration at half of the fitted maximal effect
# Details: P. falciparum 7G8 in erythrocytes, SYBR Green DNA, 72 h; series mostly up to 6.7 µM
# In short: as §1
row,Compound,Potency
1,COc1ccc(O[C@H]2C=C[C@@H](c3ccccc3)O[C@H]2COC(=O)CCC(C)=NO[C@H](C)CN2CCCc3nc(C)c(C)cc32)cc1,1.9 µM (active)
2,CC#CCN1c2ccccc2[C@]23CCC(=O)N(Cc4ccco4)C2=NC(C(=O)OC)=C(C(=O)OC)[C@H]13,1.69 µM (active)
3,O=C(N[C@H](c1cccc(Br)c1)[C@@H]1CCCC=C1c1ccccc1)C(F)(F)F,inactive
4,CCCC[C@]12Cc3cc(OC)c(OC)cc3[C@H](O1)c1c(cc(-c3ccccc3)oc1=O)O2,1.51 µM (active)
5,C=C[C@H]1CCC=C2C(=O)CCC[C@H]21,1.9 µM (active)
6,O=C1C2=C(C(=O)c3ccccc31)[C@H]1O[C@](c3ccsc3)(Cc3ccccc31)O2,1.9 µM (active)
7,CCOC(=O)OC[C@H]1O[C@H](c2ccc(C(C)=O)cc2)C=C[C@H]1Oc1ccc(-c2ccccc2)cc1,1.51 µM (active)
8,COC(=O)C1=C(C(=O)OC)[C@@H]2N(Cc3ccccc3)c3ccccc3[C@@]23C[C@@H](CO)N(C(=O)CC(C)C)C3=N1,1.69 µM (active)
9,COC(=O)C1=C(C)N(Cc2ccccc2)C(=NCCCCO)NC1c1cccc(F)c1 (stereo not given),inactive
10,CCCCCCCc1cc2ccc(F)cc2c2c(C(=O)OC)c(C(=O)OC)c(C(=O)OC)n12,inactive
11,C=CCN=C1NC(c2cccc(C(F)(F)F)c2)C(C(=O)OC)=C(C)N1Cc1ccccc1 (stereo not given),inactive
12,C=C(C[C@@]1(C(=O)OC)C=C[C@@H](C)[C@H](c2ccccc2Br)N1C(=O)C(F)(F)F)c1ccccc1,1.9 µM (active)
13,COc1ccc(O[C@H]2C=C[C@@H](c3ccccc3)O[C@H]2COC(=O)CCC(C)=NOC[C@@H](C)[C@H](OCc2ccccc2)C(C)C)cc1,1.9 µM (active)
14,CCCC[C@]12Cc3cc(OC)c(OC)cc3[C@H](O1)C1=C(CC3(CCCCC3)OC1=O)O2,inactive
15,CCCC[C@]12Cc3cc(C#N)ccc3[C@H](O1)c1c(cc(C)n(Cc3ccccc3)c1=O)O2,1.69 µM (active)
16,CCc1cc2c(nc1CC)CCN(CCC(C)=NOC[C@H]1O[C@H](c3ccccc3)C=C[C@H]1Oc1ccc(OC)cc1)C2,1.69 µM (active)
17,COC(=O)[C@@H]1CC[C@H](C)[C@@H](c2ccc(C)cc2)N1C(=O)c1ccc(C=NOC[C@H]2O[C@H](c3ccccc3)C=C[C@H]2Oc2ccc(OC)cc2)cc1,inactive
18,CC(CCN1CCCc2nc(C)c(C)cc21)=NO[C@H](C)c1cn([C@H](CO)Cc2ccccc2)nn1,1.51 µM (active)
